# Where “and” joins values, the source holds several entries; their conditions need not be identical. Identical values can stand only once.
# Target: Hexose transporter 1 (Plasmodium falciparum) (UniProt O97467)
# Assay: ST_JUDE_LEISH: Cytotoxicity at 2uM final concentration against transgenic Leishmania Mexicana promastigotes LmPfHT that are glucose transport deficient and complemented with the Plasmodium falciparum hexose transporter. Activity is measured by DNA content using SYBR green in vitro
# Format: functional
row,SMILES,inhibition
1,CC(=O)Nc1ccc(OCCCN(Cc2ccccc2C(F)(F)F)c2ccc(C(F)(F)F)c(C#N)c2)c(Cl)c1,5.68%
2,COc1ccc(-c2cc(C(=O)N[C@@H](Cc3ccccc3)C(=O)NCCN3CCCCC3)ccc2O)cc1,2.26%
3,CCc1ccc(-c2nc3cc(NC(=O)c4ccc([N+](=O)[O-])o4)ccc3o2)cc1,2.33%
4,O=C(Nc1ccc(Cn2ncc(N3CCCNCC3)c(Cl)c2=O)cc1)Nc1ccc(-c2ccccc2)cc1,0.35% and 2.4%
5,CCCCc1cc(NCc2ccncc2)nc(Nc2ccc(OC)cc2)n1,5.76%
6,COc1ccc(NC(=O)[C@H](CC(C)C)Nc2cc(C)nc(NCc3cccc(C)c3)n2)cc1,9.82%
7,COc1cc(OC)cc(-c2nn(-c3ccc([N+](=O)[O-])cc3Cl)c(=S)n2CC2CCCO2)c1 (stereo unspecified),-3.05%
8,C#CCNCc1ccc(-c2ccc(-c3nc4cc(C(F)(F)F)ccc4[nH]3)s2)cc1,-0.12%
9,CN(C)c1ccc(-c2ccc(C(=O)NC3CCN(Cc4cccc(C(F)(F)F)c4)CC3)s2)cc1,6.03%
10,Oc1ccc(CCNc2nc(NCc3ccccc3-c3ccc(C(F)(F)F)cc3)nc(NC3CCNCC3)n2)cc1,0.48%
11,Cc1cnc(N2CCN(CCCN3CCCC3)CC2)nc1Oc1ccc(-n2ccnc2)cc1,2%
12,CCCc1cc(NCC)nc(Nc2ccc(C)cc2)n1,7.16%
13,CC(C)c1cc2c(ccc3nc(N)nc(N)c32)o1,5.34%
14,CCCCNC(=O)C1CCCN(C(=O)c2ccc(O)c(-c3ccc(Cl)c(Cl)c3)c2)C1 (stereo unspecified),1.16%
15,CC1(C)NC(N)=NC(=N)N1OCCc1ccccc1,0.77%
16,Clc1ccc(Sc2cncnc2N2CCOCC2)cc1,1.01%
17,CN1c2ccc([N+](=O)[O-])cc2C(C)(C)C12C=Cc1cc(Br)cc([N+](=O)[O-])c1O2 (stereo unspecified),-0.39%
18,O=C(/C=C/c1ccc(Cl)c(Cl)c1)NCCCCCN1CCCC(C(=O)Nc2ccc(Cl)c(Cl)c2)C1 (stereo unspecified),-1.19%
19,COc1cc2nccc(Nc3cccc(Oc4ccccc4)c3)c2cc1OC,14.4%
20,OC(CNc1ccnc(Nc2cccc(Cl)c2)n1)c1cccc(C(F)(F)F)c1 (stereo unspecified),11.6%
21,COc1ccc2c(=NN=C(C)c3ccccn3)cc(C)[nH]c2c1,9.51%
22,OC1CCCN(Cc2ccc(-c3ccc(-c4nc5ccccc5[nH]4)cc3)cc2)C1 (stereo unspecified),7.95%
23,FC(F)(F)c1ccccc1OCc1cc(-c2ccncc2)c(COc2ccccc2C(F)(F)F)cc1C1=CCNCC1,2.17%
24,CCCc1cccc(OC)c1OCCCON1C(N)=NC(N)=NC1(C)C,-0.29%
25,COc1cc(C(=O)NC2CCN(Cc3ccccc3)CC2)ccc1-c1nc2c(Cl)cc(C(F)(F)F)cc2[nH]1,3.32%
26,O=C(/C=C/c1ccc(Cl)c(Cl)c1)NCCCCCN1CCN(C(=O)Nc2ccc(Cl)c(C(F)(F)F)c2)CC1,0.61%

# — ChEMBL document CHEMBL3433997, “St. Jude Leishmania screening dataset” (2016)
